According to PubChem BioAssay (NCATS):
Records with an inconclusive call do not appear. Activity calls are given as the source filed them. The call rests on the fitted dose curve; in most records, active means well fitted curve in the direction sought with a large enough effect; inconclusive means small, poorly fitted or top-dose-only effect, or another doubt; inactive means no such curve, though single readings can be large or run the other way.
On the % scale 0 is the no-effect control and ±100 the full control effect.

Test: qHTS Assay for Identifying Gametocytocidal Compounds (AID 743244);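 further: actives lower the fluorescent signal which means gametocytes are killed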
Details: P. falciparum 3D7 stage III-V gametocytes, alamarBlue, 72 h; max response: stronger effect = lower value
Method in brief: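 A resazurin-based viability read-out was applied to mature P. falciparum gametocytes: 72 h compound treatment, then 24 h dye incubation, with falling fluorescence signalling gametocytocidal effect.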
With `CO[C@@]1(NC(=O)C2SC(=C(C(N)=O)C(=O)O)S2)C(=O)N2C(C(=O)O)=C(CSc3nnnn3C)CS[C@@H]21` (stereo partly drawn) the max response was 10.6% (inactive).
With `CC(=O)N=c1sc(S(N)(=O)=O)nn1C` the max response was 3.69% (inactive).
For `CC(=O)Oc1cc(C(F)(F)F)ccc1C(=O)O`, the max response was 17% (inactive).
With `NC(N)=NCC1COc2ccccc2O1` (stereo not drawn) the max response was -11.6% (inactive).
With `CCCCC[C@H](O)/C=C/[C@@H]1[C@H]2C/C(=C/CCCC(=O)O)O[C@H]2C[C@H]1O` the max response was 18.5% (inactive).
In the case of `Cc1ccccn1`, the max response is reported as 2.7% (inactive).
For `O=C(O)CCCC/C=C(\c1ccccc1)c1cccnc1`, the max response was 0.181% (inactive).
With `CO[C@H]1C=CO[C@@]2(C)Oc3c(C)c(O)c4c(O)c(cc(O)c4c3C2=O)NC(=O)/C(C)=C\C=C/[C@H](C)[C@H](O)[C@@H](C)[C@@H](O)[C@@H](C)[C@H](OC(C)=O)[C@@H]1C` the max response was -6.86% (inactive).
In the case of `O=C(O)c1ccc(NC2OC[C@@H](O)[C@H](O)[C@H]2O)cc1` (stereo partly drawn), the max response is reported as -2.1% (inactive).
For `CC(=O)OCC(=O)[C@@]1(O)CC[C@H]2[C@@H]3CCC4=CC(=O)CC[C@]4(C)C3=CC[C@@]21C`, the max response was -8.18% (inactive).
With `Nc1nc(=O)n([C@@H]2CS[C@H](CO)O2)cc1F` the max response was 4.32% (inactive).
In the case of `O=C(O)c1cc(N=Nc2ccc(O)c(C(=O)O)c2)ccc1O`, the max response is reported as 0.0283% (inactive).
For `CC(C)C1=CC2=CC[C@@H]3[C@](C)(CCC[C@@]3(C)C(=O)O)[C@H]2CC1`, the max response was -5.77% (inactive).
With `C[C@@H]1C[C@H]2[C@@H]3CCC4=CC(=O)C=C[C@]4(C)[C@@]3(F)[C@@H](O)C[C@]2(C)[C@@]1(O)C(=O)COC(=O)c1cccc(S(=O)(=O)O)c1` the max response was 12.5% (inactive).
In the case of `CC(=O)Nc1ccc(OC(=O)c2ccccc2O)cc1`, the max response is reported as -4.48% (inactive).
In the case of `CC(C)CN(C[C@@H](OP(=O)(O)O)[C@H](Cc1ccccc1)NC(=O)O[C@H]1CCOC1)S(=O)(=O)c1ccc(N)cc1`, the max response is reported as -7.76% (inactive).
In the case of `CC(=O)Nc1ccc(NC(=S)NC(=O)c2ccc(C(C)(C)C)cc2)cc1`, the max response is reported as -8.07% (inactive).
In the case of `C=CCN1CCCC1CNC(=O)c1cc(S(N)(=O)=O)cc(OC)c1OC` (stereo not drawn), the max response is reported as -2.17% (inactive).
In the case of `CCC(Oc1ccccc1)C(=O)N[C@@H]1C(=O)N2[C@@H]1SC(C)(C)[C@@H]2C(=O)O` (stereo partly drawn), the max response is reported as 14.1% (inactive).
For `OCCCNc1ccccc1`, the max response was -7.9% (inactive).
In the case of `CC(C)(C)C(=O)OCC(=O)[C@H]1CC[C@H]2[C@@H]3CCC4=CC(=O)CC[C@]4(C)[C@H]3CC[C@]12C`, the max response is reported as 6.08% (inactive).
With `OC1OC[C@@H](O)[C@H](O)[C@@H]1O` (stereo partly drawn) the max response was 7.58% (inactive).
With `CO/N=C(\C(=O)N[C@@H]1C(=O)N2C(C(=O)O)=C(CSc3nc(C)c(CC(=O)O)s3)CS[C@H]12)c1csc(N)n1` the max response was 4.68% (inactive).
With `COC(=O)C(CN)c1c[nH]c2ccc(OC)cc12` (stereo not drawn) the max response was -6.34% (inactive).
With `NCC[C@H](O)C(=O)N[C@@H]1C[C@H](N)[C@@H](O[C@H]2O[C@H](CN)CC[C@H]2N)[C@H](O)[C@H]1O[C@H]1O[C@H](CO)[C@@H](O)[C@H](N)[C@H]1O` the max response was -1.8% (inactive).
With `COc1cc(S(C)=O)ccc1-c1nc2ncccc2[nH]1` (stereo not drawn) the max response was 11.9% (inactive).
With `CCN(CC)C(=O)[C@]1(c2ccccc2)C[C@@H]1CN` the max response was -1.74% (inactive).
For `C=CC[N@@+]12CC[C@@]34c5ccccc5N5/C=C6/[C@H]7C[C@H]8[C@@]9(CC[N@@+]8(CC=C)C/C7=C/CO)c7ccccc7N(/C=C(/[C@@H](C[C@@H]31)/C(=C\CO)C2)[C@H]54)[C@@H]69`, the max response was 4.55% (inactive).
For `O=C(O)c1cc(O)c2c(c1)[C@H]([C@H]1c3cc(C(=O)O)cc(O)c3C(=O)c3c(O[C@@H]4O[C@H](CO)[C@@H](O)[C@H](O)[C@H]4O)cccc31)c1cccc(O[C@@H]3O[C@H](CO)[C@@H](O)[C@H](O)[C@H]3O)c1C2=O`, the max response was -8.85% (inactive).
For `CC(CC=O)CCCC(C)(C)O` (stereo not drawn), the max response was 6.46% (inactive).
With `NC(Cc1ccccc1)C(=O)O` (stereo not drawn) the max response was 3.95% (inactive).
With `CC(C)c1nc(N(C)S(C)(=O)=O)nc(-c2ccc(F)cc2)c1/C=C/C(O)CC(O)CC(=O)O` (stereo not drawn) the max response was 12% (inactive).
For `CO[C@H]1C[C@H](O[C@H]2[C@H](C)[C@@H](O[C@@H]3O[C@H](C)C[C@H](N(C)C)[C@H]3O)[C@@H](C)C[C@]3(CO3)C(=O)[C@H](C)[C@@H](O)[C@@H](C)[C@@H](C)OC(=O)[C@@H]2C)O[C@@H](C)[C@@H]1O`, the max response was -2.69% (inactive).
